# Assay outcomes from PubChem.
# The full list was thinned out, with hits kept by preference.
# 12-LOX inh = Primary qHTS assay for inhibitors of human arachidonate 12S-lipoxygenase (ALOX12): Round 2. 1.1% of 580,000 active. Polyunsaturated fatty acid lipoxygenase ALOX12 (Homo sapiens), P18054. Potency, µM (top dose mostly 108 µM), without a hit: at the highest dose activity change, negative = inhibition, usual class: inhibitors. AID 1671190, 2021. purified 12hLO, xylenol orange hydroperoxide absorbance; note: potency is the fitted concentration of half-maximal effect
# Target sequence (P18054 whole entry, looked up): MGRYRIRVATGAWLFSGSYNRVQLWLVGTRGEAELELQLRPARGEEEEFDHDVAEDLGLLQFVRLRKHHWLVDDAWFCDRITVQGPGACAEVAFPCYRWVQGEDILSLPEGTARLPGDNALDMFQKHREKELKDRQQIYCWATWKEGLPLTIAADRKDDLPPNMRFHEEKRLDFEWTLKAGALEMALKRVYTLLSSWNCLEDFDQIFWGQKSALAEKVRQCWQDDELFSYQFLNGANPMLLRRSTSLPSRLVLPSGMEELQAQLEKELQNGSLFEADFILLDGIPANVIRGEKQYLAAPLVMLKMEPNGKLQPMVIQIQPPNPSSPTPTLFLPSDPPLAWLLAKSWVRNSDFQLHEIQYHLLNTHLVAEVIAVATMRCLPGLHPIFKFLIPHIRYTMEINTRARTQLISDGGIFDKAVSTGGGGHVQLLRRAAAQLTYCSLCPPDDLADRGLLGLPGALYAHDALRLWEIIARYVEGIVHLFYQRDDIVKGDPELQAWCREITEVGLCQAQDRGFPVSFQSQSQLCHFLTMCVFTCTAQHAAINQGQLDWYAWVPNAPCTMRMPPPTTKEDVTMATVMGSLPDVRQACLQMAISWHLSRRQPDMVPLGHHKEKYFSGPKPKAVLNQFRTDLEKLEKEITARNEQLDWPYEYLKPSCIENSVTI
#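 Purified human 12hLO (150 nM final) in 25 mM Hepes, 0.01% Triton X-100, pH 7.0 was preincubated 15 min at room temperature with compound. Then 40 uM arachidonic acid was added, 30 min. Hydroperoxide was read by Fe-XO absorbance ratio 573/405 nm.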
# HT1080NT lethal = qHTS for induction of synthetic lethality in tumor cells producing 2HG: qHTS for the HT-1080-NT fibrosarcoma cell line. HT-1080-NT fibrosarcoma viability, CellTiter-Glo ATP luminescence, 48 h. Potency, µM (doses to about 46.1 µM), without a hit: top-dose activity, negative = less viability, actives largely listed as cytotoxic. 1.6% of 360,000 active;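 note: NT is the 2HG producing partner of a matched IDH1 knockdown line; potency is the fitted concentration of half-maximal effect; 0% = DMSO-treated cells and -100% = media-only wells without cells; nearly all actives have a fitted effect of over 55% in size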
#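 Read-out is CellTiter-Glo luminescence after 10 minutes at room temperature, following 48 hours' compound treatment of HT-1080-NT cells (750 cells/well, RPMI, 5% FBS, 37 degrees C).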
# TDP1 cell noCPT = qHTS for Inhibitors of human tyrosyl-DNA phosphodiesterase 1 (TDP1): qHTS in cells in absence of CPT. DT40 Tdp1-/- hTDP1 cells, no CPT, ATP luminescence, 48 h. Potency, µM (titrated, usually from 46.2 µM), without a hit: at the highest dose activity change, negative = growth inhibition, hits mostly inhibitors. 15% of 420,000 active; note: potency is the fitted concentration of half-maximal effect; nearly all actives have a fitted effect of over 55% in size
#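 Stably hTDP1-transfected Tdp1-null chicken DT40 cells were treated with library compounds minus camptothecin and grown for at least 48 hr at 37 °C, after which cellular ATP was quantified by luminescence.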
# TDP1 cell CPT = qHTS for Inhibitors of human tyrosyl-DNA phosphodiesterase 1 (TDP1): qHTS in cells in presence of CPT; chicken DT40 Tdp1-/-;hTDP1 cells + 20 nM CPT, ATP luminescence, 48 h; Potency, µM (top dose mostly 46.2 µM), inactives show at the highest dose activity change, negative = growth inhibition, usual class: inhibitors; 12% of 420,000 active; note: potency is the fitted concentration of half-maximal effect; nearly all actives have a fitted effect of over 55% in size
#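 Chicken DT40 Tdp1-/- cells stably complemented with human TDP1 were seeded at 400 cells/well in medium containing 20 nM camptothecin, exposed to pin-transferred compounds, and grown at 37 °C for at least 48 hr. Viability was read as ATP luminescence.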
# IL-1B inflam inh = qHTS for Inhibitors of Inflammasome Signaling: IL-1-beta AlphaLISA Primary Screen; THP-1 LPS/ATP IL-1B secretion, AlphaLISA, 16 h; stronger effect = lower value; activity change, % at 57.5 µM; 4.7% of 360,000 active; AID 743279, 2014; in the data active = activity change below about -50%; inconclusive = mostly about -30% to -49%
#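 THP-1 cells pretreated 1 hr with compounds (up to 57.5 uM final), then stimulated with LPS (250 ng/mL final) plus ATP (1.25 mM final); secreted IL-1B measured by AlphaLISA after 16 hr, decreased signal indicating inhibition.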
# HT1080 IDH1KD tx = qHTS for induction of synthetic lethality in tumor cells producing 2HG: qHTS for the HT-1080-IDH1KD cell line | Potency, µM (top dose mostly 46.1 µM), without a hit: at the highest dose activity, negative = toxicity, hits mostly cytotoxic | HT-1080 IDH1 knockdown viability, ATP luminescence, 48 h | AID 686971, 2013 | 2% of 360,000 active;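 note: potency is the fitted concentration of half-maximal effect; 0% = DMSO wells and -100% = cell-free medium wells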
#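 Cytotoxicity counter-line: IDH1KD HT-1080, 48 h, CellTiter-Glo. Curves classed by r2, magnitude and activity.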
# Active calls of the source: *; i = inactive; ? = inconclusive; . = not tested or not shown; ! = not confirmed by another sample; [ ] = dose if it differs, or a comment. Unless noted, calls come from the whole dose curve; as a rule, active = well fitted curve in the direction sought with a large enough effect; inconclusive = small, poorly fitted or top-dose-only effect, or another doubt; inactive = no such curve, though single readings can be large; an effect the other way counts as inactive or inconclusive. Unless noted, % is set by controls: 0 for no effect and ±100 for the full control effect.
SMILES,12-LOX inh,HT1080NT lethal,TDP1 cell noCPT,TDP1 cell CPT,IL-1B inflam inh,HT1080 IDH1KD tx
CCc1ccc(C(O)c2ncc(-c3cccc(OC)c3)[nH]2)cc1 (stereo unspecified),.,-2%,9.2µM*,?,17,-27%
COc1ccc2[nH]c(=O)c(CN(Cc3ccccc3OC)Cc3nnnn3CC3CCCO3)cc2c1 (stereo unspecified),-3%,4%,?,23µM*,?,-16%
COc1ccccc1NC(=O)Nc1nnc(Cc2ccccc2F)s1,-1%,?,?,-22%,16,?
Cc1cc(C(=O)CSc2nnc(-c3ccc(Cl)cc3)n2CC2CCCO2)c(C)n1C (stereo unspecified),-2%,0%,23µM*,12µM*,-2,-7%
CCOC(=O)C1Cn2c(nc3c(c2=O)C(C)(C)Cc2ccccc2-3)S1 (stereo unspecified),?,-11%,16µM*,-13%,-3,-13%
CCC(C)(C)NC(=O)CC(c1ccccc1)c1ccccc1,-37%,.,.,.,.,.
Cc1nn(C)c(C)c1N1C(=O)c2cccc3c(N)ccc(c23)C1=O,-29%,10%,-10%,-26%,3,5%
COc1c(/C=N/Nc2nc(N3CCCCC3)nc(N3CCCCC3)n2)cccc1[N+](=O)[O-],0%,15%,?,?,-17,1%
CCC1CCCCN1CCCNC(=O)CN1C(=O)CSc2ccc(S(=O)(=O)N3CCC(C)CC3)cc21 (stereo unspecified),-1%,-6%,23µM*!,?,-20,3%
Cc1cc(NC(=O)c2ccc3c(c2)OCO3)ccc1NC(=O)c1ccccc1,9%,-23%,?,?,-18,?
CCc1ccc2c(COC(=O)Cc3n[nH]c(=O)c4ccccc34)cc(=O)oc2c1,-19%,.,.,.,.,.
COC(=O)[C@@]12C[C@@H](CC(=O)N3CCN(C(=O)c4ccco4)CC3)C(=O)N(Cc3ccco3)C1=CCC(C)(C)C2,9%,23%,?,?,-11,3%
COc1ccc(C(=O)N2CCCC(c3cc(C(=O)NCc4ccc(F)cc4)no3)C2)cc1 (stereo unspecified),-4%,-5%,?,15µM*,-16,-8%
Cc1ccc(S(=O)Cc2ccc(C(=O)NC3CCCCCC3)o2)cc1 (stereo unspecified),-2%,.,16µM*,?,.,.
Cc1ccc(NC(=O)CN(C)C(=O)c2ccccc2OCc2c(C)noc2C)cc1,15%,16%,-14%,-23%,-7,15%
Cc1ccc(-c2nc(CNC(=O)Nc3ccc(F)cc3)c(C)o2)cc1,-19%,.,.,.,.,.
COc1ccc2[nH]c(=O)c(CN(Cc3cccnc3)C(=S)NCC3CCCO3)cc2c1 (stereo unspecified),-25%,-9%,21µM*,18µM*,-10,-5%
O=C(NCCN1CCC(n2c(=O)[nH]c3ccccc32)CC1)c1ccc(C(F)(F)F)cc1C(F)(F)F,-63%,-4%,4.6µM*,5.8µM*,-28,0%
CC(C)(C)c1ccc(C(=O)Nc2c(F)c(F)c(F)c(F)c2F)cc1,29%,.,.,.,.,.
C[C@H](CO)N1C[C@H](C)[C@@H](CN(C)C(=O)Nc2ccccc2)Oc2c(NC(=O)Nc3ccc4c(c3)OCO4)cccc2C1=O,0%,0%,?,13µM*,1,10%
CCOc1cc(/C=C2/NC(=O)NC2=O)cc(I)c1OC,15%,.,.,.,.,.
Clc1ccc(/C=C/c2ccc3ccccc3n2)cc1Cl,.,.,3.5µM*,6.3µM*,.,.
